This is a sample that favours compounds with a hit; in the whole collection about 5.8% have one here.
TRPV1 potentiator – potentiators of human vanilloid receptor 1 (TRPV1); TRPV1-expressing cells, Fluo-8 calcium influx, capsaicin EC20 potentiation; potentiation, % at 8.33 µM; actives 0.02% (n = 320,000); in the data active = potentiation above about 80%; inconclusive = between about 30% and that limit
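Cells expressing TRPV1 were dye-loaded with Fluo-8 and read kinetically: 10 s baseline, 3 min after compound (agonist portion), then 2 min after EC20 capsaicin (allosteric enhancer portion). Calcium-bound dye fluorescence at 480/520 nm.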
TRPV1 ag – activates the human vanilloid receptor TRPV1; Q8NER1; TRPV1-expressing cells, Fluo-8 calcium influx, agonist mode; activation, % at 8.33 µM; actives 0.19% (n = 320,000); AID 540275; in the data active = activation above about 80%; inconclusive = between about 30% and that limit
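TRPV1-expressing cells were cultured overnight at 35.5C and loaded with Fluo-8 calcium dye for 40 to 90 min at room temperature. After a 10 s baseline, compound was added and calcium influx was read kinetically for 3 min (ex 480/em 520 nm).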
VP16 counter – counter-screen for ROR gamma inhibitors: Gal4-VP16 reporter; Drosophila S2 Gal4-VP16 UAS-luciferase, luminescence, 20 h; Potency, µM (top dose mostly 53.6 µM), usual class: inhibitors; actives 3.5% (n = 310,000); AID 2546;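 note: Gal4-VP16 expression switched on by copper sulfate through the metallothionein promoter; nearly all actives have a fitted effect of over 50% in size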
RORgamma inh – blocks mouse ROR gamma transcriptional activity; Drosophila S2 Gal4-RORgamma UAS-luciferase reporter, 20 h; Potency, µM (top dose mostly 53.6 µM), hits mostly inhibitors; actives 5.4% (n = 310,000); AID 2551; note: nearly all actives have a fitted effect of over 60% in size
Target sequence (P51450 whole entry, looked up, the tested form may be a part): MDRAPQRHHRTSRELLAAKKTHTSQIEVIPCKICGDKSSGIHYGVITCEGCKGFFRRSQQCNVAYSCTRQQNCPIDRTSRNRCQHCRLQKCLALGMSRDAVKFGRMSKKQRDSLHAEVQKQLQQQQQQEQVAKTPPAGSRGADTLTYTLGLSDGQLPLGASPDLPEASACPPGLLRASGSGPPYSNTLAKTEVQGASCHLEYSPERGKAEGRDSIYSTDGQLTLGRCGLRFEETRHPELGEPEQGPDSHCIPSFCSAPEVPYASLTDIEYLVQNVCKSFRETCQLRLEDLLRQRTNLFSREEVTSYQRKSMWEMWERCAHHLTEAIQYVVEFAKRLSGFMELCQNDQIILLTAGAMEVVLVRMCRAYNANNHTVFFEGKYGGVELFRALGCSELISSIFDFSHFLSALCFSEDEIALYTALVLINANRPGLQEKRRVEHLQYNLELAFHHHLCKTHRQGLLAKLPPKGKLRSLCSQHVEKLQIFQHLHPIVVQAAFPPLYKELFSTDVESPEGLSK
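Drosophila S2 cells stably expressing Gal4-DBD/mouse RORγ fusion under metallothionein promoter plus UAS-luciferase; compound 1 h, then 700 uM CuSO4 induction for 20 h at ambient temperature; inhibition read as reduced luminescence.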
uPA generation – blocks generation of uPA at the cell surface; actives 0.31% (n = 330,000); Potency, µM (top dose mostly 38.3 µM), usual class: inhibitors; cell surface uPA generation assay, qHTS; active = well fitted inhibition curve with a large enough effect; inconclusive = small, poorly fitted or top-dose-only effect; inactive = no such curve, though single readings can be large or run the other way; tested in mouse RAW 264.7 cells; note: nearly all actives have a fitted effect of over 55% in size
Hits are given with their value; [ ] = remark or other dose. Unless noted, calls come from the whole dose curve; as a rule, active = well fitted curve in the direction sought with a large enough effect; inconclusive = small, poorly fitted or top-dose-only effect, or another doubt; inactive = no such curve, though single readings can be large; an effect the other way counts as inactive or inconclusive.

CCCCc1ccc(/C=C(\C#N)C(N)=S)s1 was read as TRPV1 potentiator inactive, TRPV1 ag inactive, VP16 counter inconclusive, RORgamma inh 7.1µM and uPA generation inactive.
Screening O=[N+]([O-])c1ccc2nc(NN=Cc3ccc(O)cc3)sc2c1 returned uPA generation inactive.
`O=C(COc1ccc(-c2nnco2)cc1)Nc1c(Cl)cccc1C(F)(F)F` gave TRPV1 potentiator inactive, TRPV1 ag inactive and uPA generation inactive.
Screening C/C(=N\NC(=O)c1csc(C)c1C)c1ccc(Cl)s1 returned TRPV1 potentiator inconclusive, TRPV1 ag inactive, VP16 counter inactive, RORgamma inh inactive and uPA generation inactive.
CC(=O)Nc1ccc2nc(NC(=O)c3ccc([N+](=O)[O-])o3)sc2c1 was read as TRPV1 potentiator inconclusive, TRPV1 ag inactive, VP16 counter 10µM, RORgamma inh inconclusive and uPA generation inactive.
`CC(C)CC(=O)NC(=S)Nc1nc(-c2ccccc2)cs1` gave TRPV1 potentiator inactive, TRPV1 ag inactive, VP16 counter 5.6µM, RORgamma inh 6.3µM and uPA generation inactive.
Screening CCc1c(C)sc(NC(=S)NC(C)C2CCCO2)c1C(=O)OC (stereo unspecified) returned TRPV1 potentiator inactive, TRPV1 ag inactive, VP16 counter 10µM, RORgamma inh 16µM and uPA generation inactive.
For O=C(/C=C/Nc1ccc([N+](=O)[O-])cc1Br)c1cccc2ccccc12 the results were TRPV1 potentiator inactive, TRPV1 ag inactive, VP16 counter inconclusive, RORgamma inh 2.5µM and uPA generation inactive.
C/C(=N\NC(=O)c1ccccc1NC(=O)c1ccc(Cl)cc1)c1ccncc1 was read as TRPV1 potentiator inactive, TRPV1 ag inactive, VP16 counter 0.89µM, RORgamma inh 0.56µM and uPA generation inactive.
For Cc1cc(NC(=S)NC(=O)CC(C)C)ccc1Br the results were TRPV1 potentiator inactive, TRPV1 ag inactive, VP16 counter inconclusive and RORgamma inh 2.8µM.
`COc1cccc(/C=N/NC(=S)Nc2cccc(C(=O)O)c2)c1` gave TRPV1 potentiator inactive, TRPV1 ag inactive, VP16 counter inactive, RORgamma inh 10µM and uPA generation inactive.
For CC(=O)N1CCC2(CC1)CCN(c1ccc(-c3ccccc3)cc1)CC2 the results were VP16 counter inconclusive and RORgamma inh inactive.
Screening CN(C)c1ccc(/C=N/n2c(-c3cccnc3)n[nH]c2=S)cc1 returned TRPV1 potentiator inactive, TRPV1 ag inactive, VP16 counter inactive, RORgamma inh inactive and uPA generation inactive.
`O=C(NCC1CCCO1)c1ccccc1NS(=O)(=O)c1ccc(F)cc1` (stereo unspecified) gave TRPV1 potentiator inactive, TRPV1 ag inactive and uPA generation inactive.
COc1ccc(C2CCCN2C(=O)Nc2ccc(C)c(C)c2)cc1OC (stereo unspecified) was read as TRPV1 potentiator inactive, TRPV1 ag inconclusive, VP16 counter inactive, RORgamma inh inactive and uPA generation inactive.
CCCCCCC(=O)N(O)C1CC(=O)N(Cc2ccccc2)C1=O (stereo unspecified) was read as TRPV1 potentiator inactive, TRPV1 ag inconclusive, VP16 counter inactive and RORgamma inh 10µM.
Screening CCC1=NN(C(=O)c2ccc([N+](=O)[O-])cc2)C(O)(c2ccccc2)C1 (stereo unspecified) returned TRPV1 potentiator inactive, TRPV1 ag inactive, VP16 counter inconclusive, RORgamma inh inactive[1.91 µM] and uPA generation inactive.
`CNCCCOc1cccc(Oc2ccccc2)c1` gave TRPV1 potentiator inactive, TRPV1 ag inactive, VP16 counter inactive, RORgamma inh inactive and uPA generation inactive.
For Oc1c(Br)cc(Br)c2cccnc12 the results were VP16 counter inactive, RORgamma inh 0.282µM and uPA generation inactive.
Screening CCOC(=O)c1sc2ncnc(NCc3ccco3)c2c1C returned TRPV1 potentiator inactive, TRPV1 ag inactive, VP16 counter 11µM, RORgamma inh 7.9µM and uPA generation inactive.
Screening COc1cccc(C(=O)N2N=C(c3ccccc3)CC2(O)C(F)(F)F)c1 (stereo unspecified) returned TRPV1 potentiator inactive, TRPV1 ag inactive, VP16 counter 20µM, RORgamma inh 18µM and uPA generation inactive.
`Cc1ccc(-c2nc3ccccc3o2)cc1NC(=S)NC(=O)c1cccs1` gave TRPV1 potentiator inactive, TRPV1 ag inactive, VP16 counter inconclusive, RORgamma inh 4µM and uPA generation inactive.
For Fc1ccc(/C=N\Nc2cccc(F)c2)cc1 the results were TRPV1 potentiator inactive, TRPV1 ag inactive, VP16 counter inactive, RORgamma inh inactive and uPA generation inactive.
`O=C(COc1cccc2cccnc12)Nc1nccs1` gave TRPV1 potentiator inactive, TRPV1 ag inactive, VP16 counter 18µM, RORgamma inh inconclusive and uPA generation inactive.
CCN(CC)C(=O)c1cccnc1 was read as VP16 counter inactive and RORgamma inh inactive.
Screening Cc1ccc(CNS(=O)(=O)c2c(N)n(C)c(=O)n(C)c2=O)cc1 returned TRPV1 potentiator inactive, TRPV1 ag inactive, VP16 counter inactive, RORgamma inh inactive and uPA generation inactive.
Screening COc1cccc2sc(Nc3nc(-c4ccccn4)cs3)nc12 returned TRPV1 potentiator inactive, TRPV1 ag inconclusive and RORgamma inh 0.045µM.
For O=C(N/N=C/c1ccc2c(c1)OCO2)c1ccc2c(c1)OCCO2 the results were TRPV1 potentiator inactive, TRPV1 ag inconclusive, VP16 counter inconclusive, RORgamma inh inactive and uPA generation inactive.
O=C(CSCCO)Nc1ccc(C23CC4CC(CC(C4)C2)C3)cc1 was read as TRPV1 potentiator inactive, TRPV1 ag inconclusive, VP16 counter 8.9µM and RORgamma inh inactive.
For O=C(Nc1nnc(-c2ccccc2)o1)c1cccc(N2C(=O)CCC2=O)c1 the results were TRPV1 potentiator inactive, TRPV1 ag inactive, VP16 counter 4.47µM, RORgamma inh 2.51µM and uPA generation inactive.
O=C(NNc1nc(Nc2ccccc2)nc(N2CCOCC2)n1)Nc1ccc(Cl)cc1 was read as TRPV1 potentiator inactive, TRPV1 ag inactive, VP16 counter 5.6µM, RORgamma inh 1.8µM and uPA generation inactive.
For CCC(NC(=O)C(C)NC)C(=O)N1CCCC1C(=O)NC1CCCc2ccccc21 (stereo unspecified) the results were TRPV1 potentiator inactive, TRPV1 ag inactive and uPA generation 0.398µM.
CCc1ccc(NC(=O)COC(=O)c2nc3nc(C)cc(C)n3n2)cc1 was read as TRPV1 potentiator inactive, TRPV1 ag inactive and uPA generation inactive.

High-throughput results (PubChem BioAssay)
